# Measured values published in PubChem BioAssay (NCATS).
# Results filed as inconclusive are left out. Activity calls are given as the source filed them. The call rests on the fitted dose curve; in most records, active means well fitted curve in the direction sought with a large enough effect; inconclusive means small, poorly fitted or top-dose-only effect, or another doubt; inactive means no such curve, though single readings can be large; an effect the other way counts as inactive or inconclusive.
# Key:
# [1] = Quantitative High-Throughput drug screen in 47 multiple myeloma cell lines against the NCATS MIPE library collection: AMO1_DSMZ cell viability assay (AID 1918927; further: nearly all actives have a fitted effect of over 30% in size; further: potency means the concentration at half of the fitted maximal effect)
# Summary of the method: (§1)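 Viability readout: CellTiter-Glo luminescence following 5 min room-temperature incubation with reagent. Prior exposure: 48 h, 37C, humidified 5% CO2, 500 cells per well.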
# [2] = Quantitative High-Throughput drug screen in 47 multiple myeloma cell lines against the NCATS MIPE library collection: ARP1_JJKsccF8 cell viability assay (AID 1918928; further: nearly all actives have a fitted effect of over 40% in size; further: potency means the concentration at half of the fitted maximal effect)
# Summary of the method: (§2)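 Here, 48 h treatment with MIPE 4.0 agents at 37 °C preceded an ATP luminescence read. Plating density was 500 cells per well.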
# [3] = Quantitative High-Throughput drug screen in 47 multiple myeloma cell lines against the NCATS MIPE library collection: ARD_JJKsccE7 cell viability assay (AID 1918929; further: potency means the concentration at half of the fitted maximal effect)
# Summary of the method: as §1
# [4] = Quantitative High-Throughput drug screen in 47 multiple myeloma cell lines against the NCATS MIPE library collection: Karpas620_DSMZ cell viability assay (AID 1918959); further: nearly all actives have a fitted effect of over 30% in size; further: potency means the concentration at half of the fitted maximal effect
# Summary of the method: (§3)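 Myeloma cell lines, 500 cells per well, exposed to MIPE 4.0 library compounds for 48 h at 37C, 5% CO2. Viability from ATP by CellTiter-Glo luminescence; normalised to DMSO (100%) and media-only (0%) wells.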
# [5] = Quantitative High-Throughput drug screen in 47 multiple myeloma cell lines against the NCATS MIPE library collection: KMM1_JCRB cell viability assay (AID 1918960); further: nearly all actives have a fitted effect of over 30% in size; further: potency means the concentration at half of the fitted maximal effect;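 on viability (% of DMSO): 100% = DMSO-treated cells and 0% = medium-only wells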
# Summary of the method: as §2
# [6] = Quantitative High-Throughput drug screen in 47 multiple myeloma cell lines against the NCATS MIPE library collection: Karpas417_ECACC cell viability assay (AID 1918961); conditions: Karpas417 myeloma viability, CellTiter-Glo ATP luminescence, 48 h; viability (% of DMSO): at 45.8 µM (top of the series); further: potency means the concentration at half of the fitted maximal effect
# Summary of the method: as §3
# [7] = Quantitative High-Throughput drug screen in 47 multiple myeloma cell lines against the NCATS MIPE library collection: JIM1_ECACC cell viability assay (AID 1918964; further: potency means the concentration at half of the fitted maximal effect)
# Summary of the method: as §1
# [8] = Quantitative High-Throughput drug screen in 47 multiple myeloma cell lines against the NCATS MIPE library collection: INA6_PLB cell viability assay (AID 1918965; further: nearly all actives have a fitted effect of over 55% in size; further: potency means the concentration at half of the fitted maximal effect)
# Summary of the method: as §3
# [9] = Quantitative High-Throughput drug screen in 47 multiple myeloma cell lines against the NCATS MIPE library collection: JJN3_DSMZ cell viability assay (AID 1918966; further: nearly all actives have a fitted effect of over 50% in size; further: potency means the concentration at half of the fitted maximal effect)
# Summary of the method: as §1
# [10] = Quantitative High-Throughput drug screen in 47 multiple myeloma cell lines against the NCATS MIPE library collection: H1112_PLB cell viability assay (AID 1918967; further: nearly all actives have a fitted effect of over 30% in size; further: potency means the concentration at half of the fitted maximal effect)
# Summary of the method: as §1
# [11] = Quantitative High-Throughput drug screen in 47 multiple myeloma cell lines against the NCATS MIPE library collection: Karpas25_ECACC cell viability assay (AID 1918968; further: nearly all actives have a fitted effect of over 35% in size; further: potency means the concentration at half of the fitted maximal effect)
# Summary of the method: as §1
# [12] = Quantitative High-Throughput drug screen in 47 multiple myeloma cell lines against the NCATS MIPE library collection: KMS12PE_JCRB cell viability assay (AID 1918972); further: nearly all actives have a fitted effect of over 30% in size; further: potency means the concentration at half of the fitted maximal effect
# Summary of the method: as §3
# [13] = Quantitative High-Throughput drug screen in 47 multiple myeloma cell lines against the NCATS MIPE library collection: KMS26_JCRB cell viability assay (AID 1918975); further: nearly all actives have a fitted effect of over 45% in size; further: potency means the concentration at half of the fitted maximal effect
# Summary of the method: (§4)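 Luminescent ATP measurement with CellTiter-Glo gives viability, scaled between DMSO-only wells (100%) and media-only wells (0%). Cells, 500 per well, faced library compounds for 48 hours at 37C.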
# [14] = Quantitative High-Throughput drug screen in 47 multiple myeloma cell lines against the NCATS MIPE library collection: MMM1_PLB cell viability assay (AID 1918976); further: nearly all actives have a fitted effect of over 35% in size; further: potency means the concentration at half of the fitted maximal effect
# Summary of the method: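 500 cells/well per myeloma line exposed to pinned MIPE 4.0 compounds for 48 h at 37 °C, 5% CO2. Viability read as ATP by CellTiter-Glo luminescence, normalised to DMSO-only (100%) and media-only (0%) wells.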
# [15] = Quantitative High-Throughput drug screen in 47 multiple myeloma cell lines against the NCATS MIPE library collection: JIM3_ECACC cell viability assay (AID 1918963; further: nearly all actives have a fitted effect of over 35% in size; further: potency means the concentration at half of the fitted maximal effect)
# Summary of the method: as §3
# [16] = Quantitative High-Throughput drug screen in 47 multiple myeloma cell lines against the NCATS MIPE library collection: KMS12BM_JCRB cell viability assay (AID 1918971); further: nearly all actives have a fitted effect of over 35% in size; further: potency means the concentration at half of the fitted maximal effect
# Summary of the method: as §4
# [17] = Quantitative High-Throughput drug screen in 47 multiple myeloma cell lines against the NCATS MIPE library collection: KMS21BM_JCRB cell viability assay (AID 1918974); conditions: ATP luminescence, 48 h; viability: at 45.8 µM (top of the series); further: potency means the concentration at half of the fitted maximal effect
# Summary of the method: as §1
# [18] = Quantitative High-Throughput drug screen in 47 multiple myeloma cell lines against the NCATS MIPE library collection: KMS27_JCRB cell viability assay (AID 1918970); further: nearly all actives have a fitted effect of over 30% in size; further: potency means the concentration at half of the fitted maximal effect
# Summary of the method: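 Myeloma cells (500 per well) were exposed to MIPE 4.0 compounds for 48 h at 37 °C, 5% CO2; viability was read as ATP luminescence with CellTiter-Glo, normalized to DMSO-only (100%) and media-only (0%) wells.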
# [19] = Quantitative High-Throughput drug screen in 47 multiple myeloma cell lines against the NCATS MIPE library collection: KMS20_JCRB cell viability assay (AID 1918973); further: nearly all actives have a fitted effect of over 45% in size; further: potency means the concentration at half of the fitted maximal effect
# Summary of the method: as §1
# [20] = Quantitative High-Throughput drug screen in 47 multiple myeloma cell lines against the NCATS MIPE library collection: KHM11_PLB cell viability assay (AID 1918962); further: nearly all actives have a fitted effect of over 35% in size
# Summary of the method: as §3
compound,measurement,setting,value
CCNC(=O)C[C@@H]1N=C(c2ccc(Cl)cc2)c2cc(OC)ccc2-n2c(C)nnc21,Potency,[1],372 nM (active)
same,Potency,[2],372 nM (active)
same,Potency,[3],264 nM (active)
same,Potency,[4],1050 nM (active)
same,Potency,[5],235 nM (active)
same,Potency,[6],13.2 nM (active)
same,Potency,[7],1660 nM (active)
same,Potency,[8],132 nM (active)
same,Potency,[9],148 nM (active)
same,Potency,[10],743 nM (active)
same,Potency,[11],2090 nM (active)
same,Potency,[12],166 nM (active)
same,Potency,[13],93.5 nM (active)
same,Potency,[14],209 nM (active)
CC(=Cc1csc(C)n1)[C@@H]1C[C@H]2O[C@]2(C)CCC[C@H](C)[C@@H](O)[C@@H](C)C(=O)C(C)(C)[C@@H](O)CC(=O)O1,Potency,[1],1 nM (active)
same,Potency,[2],inactive
same,Potency,[3],inactive
same,Potency,[5],1 nM (active)
same,Potency,[15],inactive
same,Potency,[8],inactive
same,Potency,[9],inactive
same,Potency,[10],inactive
same,Potency,[16],inactive
same,viability,[17],80.2% (active)
same,Potency,[14],inactive
Cc1ccccc1-n1c(Cn2cnc3c(N)ncnc32)nc2cccc(C)c2c1=O,Potency,[1],833 nM (active)
same,Potency,[2],132 nM (active)
same,Potency,[4],4180 nM (active)
same,Potency,[5],372 nM (active)
same,Potency,[6],132 nM (active)
same,Potency,[15],1050 nM (active)
same,Potency,[8],935 nM (active)
same,Potency,[9],833 nM (active)
same,Potency,[11],187 nM (active)
same,Potency,[18],296 nM (active)
same,Potency,[16],1480 nM (active)
same,Potency,[12],264 nM (active)
same,Potency,[19],296 nM (active)
same,Potency,[17],235 nM (active)
same,Potency,[13],2960 nM (active)
same,Potency,[14],166 nM (active)
COC(=O)[C@@H](N)CCCN=C(N)N[N+](=O)[O-],Potency,[1],inactive
same,Potency,[2],inactive
same,Potency,[3],inactive
same,Potency,[4],inactive
same,Potency,[5],inactive
same,Potency,[15],inactive
same,Potency,[7],inactive
same,Potency,[10],inactive
same,Potency,[18],inactive
same,Potency,[12],inactive
CC[C@H]1C=CC=CC[C@@H](C)[C@H](O)[C@@](C)(O)C(=O)[C@@H](C)[C@H](O)[C@@H](C)C(=O)[C@@H](C)[C@H](O)[C@@H](C)C=CC(=O)O[C@@H]2[C@@H](C)[C@H](CC1)O[C@]1(CC[C@H](C)[C@H](C[C@@H](C)O)O1)[C@H]2C,Potency,[1],5.9 nM (active)
same,Potency,[2],2.1 nM (active)
same,Potency,[3],1 nM (active)
same,Potency,[4],1 nM (active)
same,Potency,[7],1 nM (active)
same,Potency,[8],13.2 nM (active)
same,Potency,[9],18700 nM (active)
same,Potency,[10],5.3 nM (active)
same,Potency,[11],1 nM (active)
same,Potency,[13],10500 nM (active)
same,Potency,[14],5.9 nM (active)
O=[N+]([O-])c1ncc[nH]1,Potency,[1],inactive
same,Potency,[2],inactive
same,Potency,[4],inactive
same,Potency,[5],inactive
same,Potency,[6],inactive
same,Potency,[9],inactive
same,Potency,[10],inactive
same,Potency,[12],inactive
same,Potency,[19],inactive
same,Potency,[17],inactive
same,Potency,[13],inactive
same,Potency,[14],3320 nM (active)
CC[C@@]1(O)C(=O)OCc2c1cc1n(c2=O)Cc2cc3ccccc3nc2-1,Potency,[1],23.5 nM (active)
same,Potency,[2],118 nM (active)
same,Potency,[4],418 nM (active)
same,Potency,[5],105 nM (active)
same,Potency,[6],296 nM (active)
same,Potency,[15],264 nM (active)
same,Potency,[7],132 nM (active)
same,Potency,[8],20.9 nM (active)
same,Potency,[9],743 nM (active)
same,Potency,[10],59 nM (active)
same,Potency,[18],16.6 nM (active)
same,Potency,[16],166 nM (active)
same,Potency,[12],132 nM (active)
same,Potency,[19],209 nM (active)
same,Potency,[13],2350 nM (active)
same,Potency,[14],935 nM (active)
CCOP(=O)(OCC)C(C)NC(=O)N(CCCl)N=O (configuration not stated),Potency,[1],inactive
same,Potency,[2],inactive
same,Potency,[3],inactive
same,Potency,[4],inactive
same,Potency,[5],inactive
same,Potency,[6],inactive
same,Potency,[20],inactive
same,Potency,[9],inactive
same,Potency,[10],inactive
same,Potency,[11],inactive
same,Potency,[18],inactive
same,Potency,[12],inactive
CC(C)[C@]12O[C@@H]1[C@@H]1O[C@]13[C@]1(O[C@H]1C[C@@H]1C4=C(CC[C@@]13C)C(=O)OC4)[C@H]2O,Potency,[1],inactive
same,Potency,[2],inactive
same,Potency,[3],inactive
same,Potency,[4],inactive
same,Potency,[5],inactive
same,Potency,[6],inactive
same,Potency,[15],inactive
same,Potency,[7],inactive
same,Potency,[8],inactive
same,Potency,[9],inactive
same,Potency,[10],inactive
same,Potency,[18],inactive
same,Potency,[12],inactive
same,Potency,[19],inactive
same,Potency,[17],inactive
same,Potency,[13],inactive
same,Potency,[14],inactive
CC1=C(O)C(=O)C=C2C1=CC=C1[C@@]2(C)CC[C@@]2(C)[C@@H]3C[C@](C)(C(=O)O)CC[C@]3(C)CC[C@]12C,Potency,[1],526 nM (active)
same,Potency,[2],743 nM (active)
same,Potency,[4],1050 nM (active)
same,Potency,[5],833 nM (active)
same,Potency,[6],743 nM (active)
same,Potency,[15],662 nM (active)
same,Potency,[7],743 nM (active)
same,Potency,[8],743 nM (active)
same,Potency,[9],743 nM (active)
same,Potency,[10],1320 nM (active)
same,Potency,[11],833 nM (active)
same,Potency,[12],1050 nM (active)
same,Potency,[19],935 nM (active)
same,Potency,[13],418 nM (active)
same,Potency,[14],1180 nM (active)
CN1[C@H]2CC(O)C[C@H]1[C@H]1O[C@H]12 (some centres not stated),Potency,[1],inactive
same,Potency,[2],20900 nM (active)
same,Potency,[3],inactive
same,Potency,[4],inactive
same,Potency,[5],inactive
same,Potency,[15],9350 nM (active)
same,Potency,[8],8330 nM (active)
same,Potency,[9],18700 nM (active)
same,Potency,[10],16600 nM (active)
same,Potency,[11],5900 nM (active)
same,Potency,[12],inactive
same,Potency,[19],11800 nM (active)
same,Potency,[13],16600 nM (active)
same,Potency,[14],20900 nM (active)
CC(C)N(CCNC(=O)CN1CCCC1=O)C(C)C,Potency,[1],inactive
same,Potency,[2],inactive
same,Potency,[3],inactive
same,Potency,[4],inactive
same,Potency,[5],inactive
same,Potency,[6],inactive
same,Potency,[15],inactive
same,Potency,[8],inactive
same,Potency,[9],inactive
same,Potency,[10],inactive
same,Potency,[11],inactive
same,Potency,[16],11800 nM (active)
same,Potency,[12],inactive
same,Potency,[19],inactive
